Drawing on PubChem BioAssay (NCI), this text covers growth for 26 compounds.

The panel holds about 83,000 compounds, 20% with a hit somewhere; the sample as a whole holds those more often.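 Single-concentration screen, 48 h exposure, 96-well plates. Endpoint: percent growth. Below 10 = active.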 A number with no mark means an inactive call. Calls of active or inactive are those of the source.

For the assay, the system named is A498 renal. As to the kind of experiment: NCI-60 one-dose screen, 48 h (100 = growth as untreated, 0 = no growth, -100 = all killed). Particulars: 10 µM.
In the case of `COC(=O)[C@@H](C)C[C@H](Cc1ccccc1)NC(=O)c1nc([C@@H](C[C@H](C(C)C)N(C)C(=O)[C@@H](NC(=O)[C@H]2CCCN2C)C(C)C)OC(C)=O)sc1C`, the growth is -2.29% (active).
In the case of `CCCCCSC1C2C(=O)C(Br)=CC13CCNc1c(O)c4c5c(c13)=[N+]2CCC=5C=N4` (stereo unspecified), the growth was 12.2%.
The value for `CC1=C(CCCOC(=O)CN)C2=C(C)C3(CC3)[C@@](C)(O)C(=O)C2=C1` was 94.7%; that for `COC(=O)CC[C@H](Cc1ccccc1)NC(=O)c1csc([C@@H](C[C@H](C(C)C)N(C)C(=O)[C@@H](NC(=O)[C@H]2CCCCN2C)C(C)C)OC(C)=O)n1` was 5.63% (active); that for `COC(=O)CC12CC(NC(=O)c3csc([C@@H](C[C@H](C(C)C)N(C)C(=O)[C@@H](NC(=O)[C@H]4CCCCN4C)C(C)C)OC(C)=O)n3)(C1)C2` was 5.32% (active).
Consider `O=C1CNC(c2ccccc2)c2cc(Cl)ccc2N1` (stereo unspecified), for which the growth is 97.5%.
The value for `CC1(C)N=C(N)N=C(N)N1c1cccc(CCCCc2ccc(Cl)c(S(=O)(=O)F)c2)c1` was 86.1%; that for `CC(=O)O[C@H](C[C@H](C(C)C)N(C)C(=O)[C@@H](NC(=O)[C@H]1CCCCN1C)C(C)C)c1nc(C(=O)N[C@@H](Cc2ccccc2)C[C@H](C)C(=O)O)c(C(C)C)s1` was -8.17% (active).
For the compound `COC(=O)[C@@H](C)C[C@H](Cc1ccccc1)NC(=O)c1csc(CC[C@H](C(C)C)N(C)C(=O)[C@@H](NC(=O)[C@H]2CCCCN2C)C(C)C)n1`, the growth was 0.74% (active).
Regarding `CCOP(=O)(NC[C@H]1O[C@](O)(CO)[C@@H](O)[C@@H]1O)OCC`, the growth was 99.9%.
As for `COc1cc([C@@H]2c3cc4c(cc3[C@H](OC(C)=O)[C@H]3COC(=O)[C@H]23)OCO4)cc(OC)c1OC`, the figure is -7.56% (active).
As for `COC(=O)[C@@H](C)C[C@H](Cc1cn(C)c2ccccc12)NC(=O)c1csc([C@@H](C[C@H](C(C)C)N(C)C(=O)[C@@H](NC(=O)[C@H]2CCCCN2C)C(C)C)OC(C)=O)n1`, the growth is -1.42% (active).
As for `CCOC(=O)[C@@H](C)C[C@H](Cc1ccccc1)NC(=O)c1csc([C@@H](C[C@H](C(C)C)N(C)C(=O)[C@@H](NC(=O)[C@H]2CCCCN2C)C(C)(C)C)OC(C)=O)n1`, the growth is -11.4% (active).
Regarding `CC1=C(CCCNS(C)(=O)=O)C2=C(C)C3(CC3)[C@@](C)(O)C(=O)C2=C1`, the growth was -43.2% (active).
For the compound `COC(=O)[C@@H](C)C[C@H](Cc1ccccc1)NC(=O)c1cccc([C@@H](C[C@H](C(C)C)N(C)C(=O)[C@@H](NC(=O)[C@H]2CCCCN2C)C(C)C)OC(C)=O)n1`, the growth is -0.869% (active).
`CNC(=O)Oc1ccc(C(C)(C)C)cc1OC(=O)NC`: the growth was 98.8%.
As for `CC1(C)C(C(=O)c2cn(CCCCF)c3ccccc23)C1(C)C`, the growth was 92.9%.
With `CC(=O)O[C@H](C[C@H](C(C)C)N(C)C(=O)[C@@H](NC(=O)[C@H]1CCCCN1C)C(C)C)c1nc(C(=O)NC2CCC(C(=O)O)CC2)cs1` (stereo partly specified), the growth was 35.8%.
As for `CCCC[C@H](NC(=O)[C@H]1CCCN1C)C(=O)N(C)[C@H](C[C@@H](OC(C)=O)c1nc(C(=O)N[C@@H](Cc2ccccc2)C[C@H](C)C(=O)OCC)cs1)C(C)C`, the figure is -11.7% (active); as for `CCOC(=O)[C@@H](C)C[C@H](Cc1ccccc1)NC(=O)c1csc([C@@H](C[C@H](C(C)C)N(C)C(=O)CNC(=O)[C@H]2CCCCN2C)OC(C)=O)n1`, -3.32% (active).
As for `COc1ccc([As]=[As]c2ccc(OC)c(NCS(=O)(=O)O)c2)cc1NCS(=O)(=O)O` (stereo unspecified), the figure is 20.9%; as for `CC1=C(CCCOC(=O)[C@H](N)CC(C)C)C2=C(C)C3(CC3)[C@@](C)(O)C(=O)C2=C1`, -74.2% (active); as for `O=[N+]([O-])c1cc(I)cc([N+](=O)[O-])c1`, 111%.
Turning to `CC(=O)OC[C@]1(C)C=C2C(=O)[C@](C)(O)C3(CC3)C(C)=C2[C@H]1OC(=O)N(C)CCN(C)C(=O)OC(C)(C)C`, the growth is -10.8% (active).
The value for `CC[C@H](C)[C@H](NC(=O)[C@H]1CCCCN1C)C(=O)N(C)[C@H](CCc1nc(C(=O)N[C@@H](Cc2ccccc2)C[C@H](C)C(=O)OC)cs1)C(C)C` was -2.22% (active); that for `COc1ccc(Nc2ccc([N+](=O)[O-])cc2[N+](=O)[O-])cc1CN(CCCl)CCCl` was 18.5%.
